Source: PubChem BioAssay (EPA / NIEHS)
“And” between values parts separate entries of the source, which are not always exact repeats. Equal entries are not always repeated. Records with an inconclusive call do not appear. Some compounds were tested as several samples or in several runs, with calls that do not always agree. The source made the active and inactive calls. Rule for the calls, unless noted: active = hit-call score of the fitted dose curve at least 0.9, where 1 is the maximum; inconclusive = response in the unintended direction; inactive = score below 0.9.

What was measured:
[1] = ATG_TCF_b_cat_CIS: Attagene CIS-FACTORIAL HepG2 Assay for human T-Cell-Factor with beta-catenin (TCF/b-cat) (AID 2282965; active = hit-call score of the fitted dose curve at least 0.9, where 1 is the maximum; inactive = score below 0.9); details: HepG2 TCF/beta-catenin cis-reporter transcription, actives raise or lower the signal
In short: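 Measured: reporter mRNA in HepG2 transiently transfected with cis-promoter reporter units, 24 h after chemical addition. Fitting was bidirectional, DMSO as negative control.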

[2] = ATG_TAL_CIS: Attagene CIS-FACTORIAL HepG2 Assay for human TAL Basal Promoter (AID 2282966; active = hit-call score of the fitted dose curve at least 0.9, where 1 is the maximum; inactive = score below 0.9;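 note: background control endpoint measuring basal TAL promoter reporter mRNA not a specific factor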); details: HepG2 Attagene cis-factorial TAL promoter reporter; actives raise or lower the signal
In short: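 In this cell-based multiplex, HepG2 liver cells bearing cis-promoter reporter constructs are dosed for 24 hours. Total RNA is reverse-transcribed and amplified, labelled fragments are sized by capillary electrophoresis, and signal changes are fitted bidirectionally versus DMSO.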

[3] = ATG_TGFb_CIS: Attagene CIS-FACTORIAL HepG2 Assay for human Transforming Growth Factor (TGF) (AID 2282967; active = hit-call score of the fitted dose curve at least 0.9, where 1 is the maximum; inactive = score below 0.9); details: HepG2 Attagene CIS TGFb reporter, mRNA transcription; actives raise or lower the signal
In short: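 HepG2 cells transiently transfected with cis-promoter-driven multiplexed reporter units; 24 h compound exposure. Reporter mRNA measured by RT-PCR, 6-FAM labeling, HpaI digestion and capillary electrophoresis; bidirectional fit versus DMSO baseline.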

[4] = ATG_VDRE_CIS: Attagene CIS-FACTORIAL HepG2 Assay for human Vitamin D Receptor Element (VDRE) (AID 2282968; active = hit-call score of the fitted dose curve at least 0.9, where 1 is the maximum; inactive = score below 0.9); details: HepG2 VDRE cis-reporter transcription, actives raise or lower the signal
In short: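 Reporter mRNA induction, quantified by capillary electrophoresis of fluorescently labelled RT-PCR products, was read 24 h after dosing HepG2 cells carrying transiently transfected cis-regulated reporter units; gain or loss relative to DMSO.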

[5] = target: Nuclear receptor subfamily 1 group I member 3 (Homo sapiens) (UniProt Q14994); experiment: ATG_CAR_TRANS: Attagene TRANS-FACTORIAL HepG2 Assay for human Constitutive Androstane Receptor (CAR) (AID 2282969); details: HepG2 Attagene TRANS-FACTORIAL CAR reporter;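 note: activators raise reporter mRNA above DMSO so AC50 marks induction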
Chain of Nuclear receptor subfamily 1 group I member 3 (Homo sapiens) (Q14994 whole entry, looked up, the tested form may be a part): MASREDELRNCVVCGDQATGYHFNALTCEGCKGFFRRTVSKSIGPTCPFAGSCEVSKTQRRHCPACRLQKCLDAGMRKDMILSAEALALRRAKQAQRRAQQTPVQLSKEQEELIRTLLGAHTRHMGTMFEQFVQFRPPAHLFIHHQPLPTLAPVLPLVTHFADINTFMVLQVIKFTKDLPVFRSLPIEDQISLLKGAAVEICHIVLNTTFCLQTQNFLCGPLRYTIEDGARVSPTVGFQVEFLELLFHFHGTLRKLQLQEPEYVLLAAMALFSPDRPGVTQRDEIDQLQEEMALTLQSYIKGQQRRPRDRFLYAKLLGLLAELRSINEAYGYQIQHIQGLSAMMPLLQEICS
In short: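 Readout is reporter mRNA induction, quantified by fluorescent primer extension and capillary electrophoresis after RT-PCR. Cells were HepG2 transiently carrying chimeric NR-Gal4 constructs with GAL4-UAS reporters, treated for 24 h; activity scored upward from DMSO.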

[6] = target: Estrogen receptor (Homo sapiens) (UniProt P03372); experiment: ATG_ERa_TRANS: Attagene TRANS-FACTORIAL HepG2 Assay for human Estrogen Receptor alpha (ERa) (AID 2282970); details: HepG2 Attagene TRANS ERa GAL4 reporter, mRNA
Chain of Estrogen receptor (Homo sapiens) (P03372 whole entry, looked up, the tested form may be a part): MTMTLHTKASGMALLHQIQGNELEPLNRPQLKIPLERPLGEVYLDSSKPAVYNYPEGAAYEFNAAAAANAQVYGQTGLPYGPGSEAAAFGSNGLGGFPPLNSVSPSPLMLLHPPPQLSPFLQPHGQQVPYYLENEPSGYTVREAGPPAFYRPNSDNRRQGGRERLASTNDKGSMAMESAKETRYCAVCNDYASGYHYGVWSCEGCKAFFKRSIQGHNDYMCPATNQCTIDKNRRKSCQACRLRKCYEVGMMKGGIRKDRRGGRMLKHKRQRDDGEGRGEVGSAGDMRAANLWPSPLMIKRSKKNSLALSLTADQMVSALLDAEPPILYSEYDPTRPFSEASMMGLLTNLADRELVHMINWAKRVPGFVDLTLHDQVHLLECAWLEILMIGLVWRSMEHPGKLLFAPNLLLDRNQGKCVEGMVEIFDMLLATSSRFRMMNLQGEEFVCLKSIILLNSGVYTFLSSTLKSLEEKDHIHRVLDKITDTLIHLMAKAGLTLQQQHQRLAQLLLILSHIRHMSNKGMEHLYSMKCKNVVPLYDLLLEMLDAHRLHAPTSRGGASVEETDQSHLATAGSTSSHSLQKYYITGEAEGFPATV
In short: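 After 24 h of compound treatment, RNA from HepG2 cells bearing transfected GAL4-UAS reporter constructs is converted to cDNA, amplified and fluorescently labelled. Capillary electrophoresis resolves the ERa-linked reporter; DMSO serves as negative control.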

[7] = target: Steroid hormone receptor ERR1 (Homo sapiens) (UniProt P11474); experiment: ATG_ERRa_TRANS: Attagene TRANS-FACTORIAL HepG2 Assay for human Estrogen-Related Receptor alpha (ERRa) (AID 2282971); details: HepG2 Attagene TRANS reporter, ERRa transactivation
In short: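 Transfected HepG2, 24 h dosing, ERRa-Gal4 chimera driving GAL4-UAS reporter. Readout: reporter mRNA via RT-PCR plus capillary electrophoresis (fluorescence). Positive direction vs DMSO control.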

[8] = target: X-box-binding protein 1 (Homo sapiens) (UniProt P17861); experiment: ATG_Xbp1_CIS: Attagene CIS-FACTORIAL HepG2 Assay for human X-box Binding Protein 1 (XBP1) (AID 2282972; active = hit-call score of the fitted dose curve at least 0.9, where 1 is the maximum; inactive = score below 0.9); details: HepG2 XBP1 cis-element reporter, Attagene multiplex; actives raise or lower the signal
In short: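 HepG2 cells transiently transfected with multiple cis-element reporter units report endogenous TF activity; 24 h exposure, then reporter mRNA measured by RT-PCR, 6-FAM labelling, HpaI digestion and capillary electrophoresis. Bidirectional fitting versus DMSO.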

[9] = ATG_M_19_TRANS: Attagene TRANS-FACTORIAL HepG2 Assay for M19 Transcription Factor (Internal Marker) (AID 2282974); details: HepG2 Attagene TRANS-FACTORIAL M19 internal marker reporter
In short: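 Transfected HepG2 (GAL4-UAS MRTUs), 24 h compound, TriZol RNA, DNase-treated RT, reporter PCR, FAM label, HpaI digest, CE fluorescence; gain vs DMSO.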

[10] = ATG_GAL4_TRANS: Attagene TRANS-FACTORIAL HepG2 Assay for GAL4 (Internal Marker) (AID 2282976); details: HepG2 Attagene TRANS GAL4 internal marker reporter
In short: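 RT-PCR/capillary electrophoresis readout of reporter mRNA. HepG2, transient MRTU transfection (GAL4-UAS reporters), 24 h compound exposure. Background-control endpoint, positive direction vs DMSO baseline.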

[11] = target: Estrogen-related receptor gamma (Homo sapiens) (UniProt P62508); experiment: ATG_ERRg_TRANS: Attagene TRANS-FACTORIAL HepG2 Assay for human Estrogen-Related Receptor gamma (ERRg) (AID 2282977); details: HepG2 Attagene TRANS reporter, ERRg transactivation;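 note: hits increase reporter signal over DMSO so potencies reflect activators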
In short: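 Transfect HepG2 with multiple GAL4-UAS reporter transcription units; dose chemicals 24 h; isolate RNA, reverse-transcribe with oligo(dT), PCR-amplify, label with 6-FAM, digest with HpaI; size fragments by capillary electrophoresis. DMSO serves as negative control.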

[12] = target: Bile acid receptor (Homo sapiens) (UniProt Q96RI1); experiment: ATG_FXR_TRANS: Attagene TRANS-FACTORIAL HepG2 Assay for Farnesoid X Receptor (FXR) (AID 2282979); details: HepG2 Attagene TRANS FXR-GAL4 reporter transcription;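 note: hits raise reporter mRNA above DMSO so AC50 marks FXR activation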
Chain of Bile acid receptor (Homo sapiens) (Q96RI1 whole entry, looked up, the tested form may be a part): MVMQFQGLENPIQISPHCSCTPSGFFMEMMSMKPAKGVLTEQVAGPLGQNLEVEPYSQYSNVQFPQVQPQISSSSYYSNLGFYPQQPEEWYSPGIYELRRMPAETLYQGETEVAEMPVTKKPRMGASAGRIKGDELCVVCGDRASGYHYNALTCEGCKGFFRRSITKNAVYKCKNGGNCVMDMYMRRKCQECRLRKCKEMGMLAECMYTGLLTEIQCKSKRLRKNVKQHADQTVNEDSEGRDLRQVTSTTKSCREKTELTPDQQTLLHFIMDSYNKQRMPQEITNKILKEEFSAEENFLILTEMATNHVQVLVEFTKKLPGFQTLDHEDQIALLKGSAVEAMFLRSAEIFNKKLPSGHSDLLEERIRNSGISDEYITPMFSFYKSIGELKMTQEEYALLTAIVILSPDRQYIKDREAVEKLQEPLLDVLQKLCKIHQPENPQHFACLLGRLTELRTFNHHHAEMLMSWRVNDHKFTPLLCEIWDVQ
In short: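 Read-out: fluorescent reporter transcripts quantified by capillary electrophoresis after RT-PCR of total RNA. Source cells were HepG2 transiently carrying chimeric NR-GAL4 plus GAL4-UAS reporter units, dosed 24 h. Activity fitted upward relative to DMSO baseline.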

[13] = target: Nuclear receptor subfamily 4 group A member 2 (Homo sapiens) (UniProt P43354); experiment: ATG_NURR1_TRANS: Attagene TRANS-FACTORIAL HepG2 Assay for human Nuclear Receptor Related Protein 1 (NURR1) (AID 2282985); details: HepG2 Attagene TRANS reporter, mRNA readout
Chain of Nuclear receptor subfamily 4 group A member 2 (Homo sapiens) (P43354 whole entry, looked up, the tested form may be a part): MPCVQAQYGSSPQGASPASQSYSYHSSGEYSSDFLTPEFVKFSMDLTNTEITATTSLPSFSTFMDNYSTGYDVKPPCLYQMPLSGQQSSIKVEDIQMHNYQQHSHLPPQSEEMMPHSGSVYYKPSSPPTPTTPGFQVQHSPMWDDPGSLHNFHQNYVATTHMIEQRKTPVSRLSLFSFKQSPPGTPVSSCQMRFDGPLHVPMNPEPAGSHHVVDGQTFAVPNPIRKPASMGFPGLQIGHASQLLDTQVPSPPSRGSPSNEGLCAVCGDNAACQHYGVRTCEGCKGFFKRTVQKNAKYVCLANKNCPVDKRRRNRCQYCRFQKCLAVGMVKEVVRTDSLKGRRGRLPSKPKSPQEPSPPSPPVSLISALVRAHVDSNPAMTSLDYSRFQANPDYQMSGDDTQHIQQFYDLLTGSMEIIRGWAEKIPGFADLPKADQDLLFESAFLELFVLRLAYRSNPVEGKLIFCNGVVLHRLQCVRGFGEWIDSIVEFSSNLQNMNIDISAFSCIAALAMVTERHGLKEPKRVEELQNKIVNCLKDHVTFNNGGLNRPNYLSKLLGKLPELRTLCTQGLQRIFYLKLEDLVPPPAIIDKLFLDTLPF
In short: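 Transient transfection of HepG2, human liver cells, with multiple GAL4-UAS reporter transcription units. Cells dosed 24 h, RNA isolated, reverse-transcribed, PCR-amplified, FAM-labelled, HpaI-digested, sized by capillary electrophoresis. DMSO served as negative control.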

[14] = target: Transcriptional activator Myb (Homo sapiens) (UniProt P10242); experiment: ATG_Myb_CIS: Attagene CIS-FACTORIAL HepG2 Assay for human Myeloblastosis (Myb) Proto-Oncogene Transcription Factor (AID 2282986; active = hit-call score of the fitted dose curve at least 0.9, where 1 is the maximum; inactive = score below 0.9); details: HepG2 Attagene CIS-FACTORIAL Myb reporter transcription; actives raise or lower the signal
Chain of Transcriptional activator Myb (Homo sapiens) (P10242 whole entry, looked up): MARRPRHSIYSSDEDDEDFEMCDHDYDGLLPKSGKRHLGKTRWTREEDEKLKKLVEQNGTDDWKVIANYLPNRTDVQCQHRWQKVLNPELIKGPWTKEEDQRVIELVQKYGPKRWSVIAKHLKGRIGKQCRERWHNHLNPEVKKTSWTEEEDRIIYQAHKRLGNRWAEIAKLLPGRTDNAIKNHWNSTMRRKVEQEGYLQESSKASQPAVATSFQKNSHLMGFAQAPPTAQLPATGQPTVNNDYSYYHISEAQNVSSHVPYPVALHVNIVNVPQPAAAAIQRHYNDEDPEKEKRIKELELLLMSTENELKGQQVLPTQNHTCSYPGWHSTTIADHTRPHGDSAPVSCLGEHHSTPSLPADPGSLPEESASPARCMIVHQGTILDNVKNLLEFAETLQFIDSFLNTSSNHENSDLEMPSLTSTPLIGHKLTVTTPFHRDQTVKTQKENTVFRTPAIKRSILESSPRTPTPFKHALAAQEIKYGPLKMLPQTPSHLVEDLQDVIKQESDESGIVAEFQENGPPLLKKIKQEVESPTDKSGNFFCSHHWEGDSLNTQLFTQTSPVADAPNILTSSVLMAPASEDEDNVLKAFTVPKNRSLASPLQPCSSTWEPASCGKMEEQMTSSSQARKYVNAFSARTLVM
In short: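 After 24 h of compound dosing, total RNA from transfected HepG2 cells is reverse-transcribed and the reporter sequences amplified, labeled and separated by capillary electrophoresis. Values come from bidirectional fitting against DMSO.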

[15] = target: Glucocorticoid receptor (Homo sapiens) (UniProt P04150); experiment: ATG_GR_TRANS: Attagene TRANS-FACTORIAL HepG2 Assay for human Glucocorticoid Receptor (GR) (AID 2282978); details: HepG2 Attagene TRANS GR reporter, mRNA transcription;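 note: activators score as hits since higher reporter transcript over DMSO is fitted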
Chain of Glucocorticoid receptor (Homo sapiens) (P04150 whole entry, looked up): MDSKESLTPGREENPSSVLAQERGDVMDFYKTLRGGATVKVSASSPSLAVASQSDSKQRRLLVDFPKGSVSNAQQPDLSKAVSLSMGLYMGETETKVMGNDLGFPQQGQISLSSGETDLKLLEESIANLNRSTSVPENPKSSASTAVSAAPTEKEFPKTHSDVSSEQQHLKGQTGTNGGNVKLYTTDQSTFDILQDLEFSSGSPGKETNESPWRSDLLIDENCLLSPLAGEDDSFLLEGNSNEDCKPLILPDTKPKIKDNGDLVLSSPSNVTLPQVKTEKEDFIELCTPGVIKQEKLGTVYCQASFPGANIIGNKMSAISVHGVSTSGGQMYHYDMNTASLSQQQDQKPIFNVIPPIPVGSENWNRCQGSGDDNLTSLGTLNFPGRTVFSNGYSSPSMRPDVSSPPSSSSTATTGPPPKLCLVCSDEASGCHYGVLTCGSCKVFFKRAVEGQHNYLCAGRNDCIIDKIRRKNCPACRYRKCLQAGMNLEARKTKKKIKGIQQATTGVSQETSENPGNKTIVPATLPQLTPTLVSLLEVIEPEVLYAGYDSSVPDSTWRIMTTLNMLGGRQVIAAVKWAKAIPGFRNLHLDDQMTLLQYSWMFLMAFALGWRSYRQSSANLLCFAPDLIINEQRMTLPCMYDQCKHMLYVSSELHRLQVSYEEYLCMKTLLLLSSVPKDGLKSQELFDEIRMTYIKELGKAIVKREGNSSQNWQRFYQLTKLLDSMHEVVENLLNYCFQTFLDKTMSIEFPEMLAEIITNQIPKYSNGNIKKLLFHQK
In short: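 After 24 h incubation with test chemical, transfected HepG2 cells were lysed for RNA; reporter cDNA was amplified, FAM-labelled, HpaI-digested and sized on a capillary analyser. Signal gain relative to DMSO was scored.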

[16] = target: Oxysterols receptor LXR-alpha (Homo sapiens) (UniProt Q13133); experiment: ATG_LXRa_TRANS: Attagene TRANS-FACTORIAL HepG2 Assay for human Liver X Receptor alpha (LXRa) (AID 2282980); details: HepG2 Attagene TRANS reporter, LXRa transactivation
Chain of Oxysterols receptor LXR-alpha (Homo sapiens) (Q13133 whole entry, looked up, the tested form may be a part): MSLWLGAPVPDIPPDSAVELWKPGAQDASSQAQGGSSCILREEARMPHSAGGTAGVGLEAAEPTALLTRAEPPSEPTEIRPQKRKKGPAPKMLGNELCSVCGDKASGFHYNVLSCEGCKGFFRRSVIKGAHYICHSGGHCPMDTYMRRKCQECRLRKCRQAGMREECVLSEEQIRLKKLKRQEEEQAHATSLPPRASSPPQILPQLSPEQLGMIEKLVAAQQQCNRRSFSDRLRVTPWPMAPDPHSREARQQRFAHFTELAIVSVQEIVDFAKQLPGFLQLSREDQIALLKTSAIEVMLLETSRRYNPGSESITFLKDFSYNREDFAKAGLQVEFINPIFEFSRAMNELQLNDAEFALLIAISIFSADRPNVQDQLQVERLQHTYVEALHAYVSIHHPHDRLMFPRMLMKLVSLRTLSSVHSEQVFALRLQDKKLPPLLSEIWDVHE
In short: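 Read-out: reporter transcript levels by RT-PCR plus capillary electrophoresis, fluorescence intensity. Transiently transfected HepG2, exogenous NR-GAL4 chimera, GAL4-UAS reporters; 24 h compound exposure. Activity = increase over DMSO negative control.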

[17] = target: Hepatocyte nuclear factor 4-alpha (Homo sapiens) (UniProt P41235); experiment: ATG_HNF4a_TRANS: Attagene TRANS-FACTORIAL HepG2 Assay for human Hepatocyte Nuclear Factor 4 alpha (HNF4a) (AID 2282982); details: HepG2 HNF4a transactivation reporter, mRNA readout
Chain of Hepatocyte nuclear factor 4-alpha (Homo sapiens) (P41235 whole entry, looked up, the tested form may be a part): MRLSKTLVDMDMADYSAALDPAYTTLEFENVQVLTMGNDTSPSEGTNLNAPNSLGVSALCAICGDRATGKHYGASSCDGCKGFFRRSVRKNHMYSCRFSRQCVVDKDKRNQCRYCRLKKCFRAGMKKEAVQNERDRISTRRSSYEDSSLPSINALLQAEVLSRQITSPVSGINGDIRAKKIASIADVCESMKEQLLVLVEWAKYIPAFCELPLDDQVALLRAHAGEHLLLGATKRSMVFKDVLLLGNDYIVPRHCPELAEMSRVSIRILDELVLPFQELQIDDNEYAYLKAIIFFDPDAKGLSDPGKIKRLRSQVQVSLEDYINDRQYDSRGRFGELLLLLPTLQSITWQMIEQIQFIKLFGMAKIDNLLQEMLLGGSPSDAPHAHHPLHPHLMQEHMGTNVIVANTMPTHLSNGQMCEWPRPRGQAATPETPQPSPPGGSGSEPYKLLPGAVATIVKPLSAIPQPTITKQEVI
In short: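 Readout is fluorescent reporter-transcript fragments resolved by capillary electrophoresis after RT-PCR from HepG2 cells dosed for 24 h. Cells carried transfected GAL4-UAS reporter constructs measuring exogenous NR-GAL4 chimera activity; DMSO served as baseline.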

[18] = target: Oxysterols receptor LXR-beta (Homo sapiens) (UniProt P55055); experiment: ATG_LXRb_TRANS: Attagene TRANS-FACTORIAL HepG2 Assay for human Liver X Receptor beta (LXRb) (AID 2282981); details: HepG2 Attagene TRANS GAL4-LXRb reporter, mRNA
Chain of Oxysterols receptor LXR-beta (Homo sapiens) (P55055 whole entry, looked up, the tested form may be a part): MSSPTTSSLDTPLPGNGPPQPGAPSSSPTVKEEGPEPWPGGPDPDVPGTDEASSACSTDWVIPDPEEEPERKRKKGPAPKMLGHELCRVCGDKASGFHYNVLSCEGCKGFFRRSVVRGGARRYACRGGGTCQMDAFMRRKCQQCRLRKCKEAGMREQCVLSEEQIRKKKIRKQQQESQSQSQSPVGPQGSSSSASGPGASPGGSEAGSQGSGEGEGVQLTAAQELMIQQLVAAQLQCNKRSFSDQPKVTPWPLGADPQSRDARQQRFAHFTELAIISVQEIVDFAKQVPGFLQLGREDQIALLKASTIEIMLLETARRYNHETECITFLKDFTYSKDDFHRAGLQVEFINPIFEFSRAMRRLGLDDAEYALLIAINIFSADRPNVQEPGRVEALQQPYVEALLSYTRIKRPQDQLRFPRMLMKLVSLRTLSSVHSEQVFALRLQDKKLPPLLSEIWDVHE
In short: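 Transient transfection HepG2 (multiplexed RTUs, GAL4-UAS); NR-Gal4 chimera; 24 h exposure; RNA → RT-PCR → 6-FAM primer extension → HpaI → CE; increase vs DMSO.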

[19] = ATG_M_06_TRANS: Attagene TRANS-FACTORIAL HepG2 Assay for M06 Transcription Factor (Internal Marker) (AID 2282983); details: HepG2 Attagene TRANS M06 internal marker reporter
In short: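 After a 24 h chemical treatment of transfected HepG2, RNA underwent DNase I treatment, reverse transcription and reporter-specific PCR; labelled, HpaI-digested products were sized by capillary electrophoresis. Signal increase relative to DMSO defined activity.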

[20] = ATG_M_32_TRANS: Attagene TRANS-FACTORIAL HepG2 Assay for M32 Transcription Factor (Internal Marker) (AID 2282984); details: HepG2 Attagene TRANS M32 internal marker reporter;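 note: transcript level of a background control reporter unit measured by RT-PCR and capillary electrophoresis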
In short: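 Measures reporter mRNA induction in human HepG2 liver cells after 24 h chemical treatment. Transcripts from transiently transfected GAL4-UAS reporter units are amplified, fluorescently labelled and sized by capillary electrophoresis; gain of signal relative to DMSO.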

Measured: AC50

CCCCCCCCOC(=O)CCCCCCCCC(=O)OCCCCCCCC
not listed: [15] | [16] | [17] | [18] | [19] | [20]
inactive: all other assays above

CCCCC(CC)COC(=O)CCCCC(=O)OCC(CC)CCCC (stereo unspecified)
not listed: [5] | [7] | [10] | [11] | [18] | [19] | [20]
inactive: all other assays above

COCC(C)O (stereo unspecified)
not listed: [4] | [5] | [10] | [12] | [17]
inactive: all other assays above

CCCCCCCCC(=O)O
not listed: [4] | [5] | [7] | [10] | [11] | [12] | [15] | [16]
inactive: all other assays above

CCCCOCCO
inactive: [1] | [2] | [3] | [5] | [6] | [7] | [8] | [9] | [19] | [14]

N#C[C@@H]1CC(F)(F)CN1C(=O)CNC1CC2CCC(C1)N2c1ncccn1 (stereo partly specified)
not listed: [4] | [5] | [13] | [17] | [18] | [19]
inactive: all other assays above

O=C1OC2(c3ccccc31)c1cc(Br)c(O)c(Br)c1Oc1c2cc(Br)c(O)c1Br
inactive: [1] | [2] | [3] | [5] | [6] | [8] | [9] | [10] | [15] | [12] | [16] | [18] | [17] | [19] | [20] | [13] | [14]
active: [8] 66.7 µM
